Consider 14 compounds from PubChem BioAssay.

Assay [1] concerns Plasmodium falciparum Sir2 (PF13_0152, Sir2A). Briefly: Plasmodium falciparum Sir2A binding compounds – biochemical, small-molecule microarray, 635 nm fluorescence, primary screen (AID 1098).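 Further: score merges spot fluorescence intensity with its signal-to-noise ratio.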 The following applies: fluorescence 635 nm, higher = more signal.
Assay [2] can be described thus: probe aDKK1 binding to arrayed compounds – biochemical, biotinylated probe, 635/667 nm fluorescence, primary screen (AID 1099).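 Further: score merges 667nm spot fluorescence with signal to noise across triplicate slides; reference of the scale not given here.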 The following applies: small-molecule microarray, higher = more signal.
Assay [3] in a line: probe aCHRDL2 binding to arrayed compounds – biochemical, biotinylated probe, 635/667 nm fluorescence, primary screen (AID 1100). Particulars: small-molecule microarray, higher = more signal.
Assay [4] in a line: change in splice reporter luminescence, either direction, cell-based, HEK293, spliceosome inhibition project, primary screen (AID 1101).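 Further: HEK293 cells carrying a splicing-competent luciferase reporter gene; test concentration not given here.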 The following applies: HEK293 splicing luciferase reporter, 24 h, higher = more signal, called active from +8 up or from −8 down.
Assay [5] has as its target Fibroblast growth factor 10 (Homo sapiens) (UniProt O15520). Briefly: compounds binding fibroblast growth factor 10 – biochemical, small-molecule microarray, 635 nm fluorescence, primary screen (AID 1102). The following applies: FGF10 binding, fluorescence 635 nm, higher = more signal.
The subject of assay [6] is glycogen synthase kinase-3 (GSK3A per assay name; protocol says GSK3B). Briefly: compounds binding glycogen synthase kinase-3 – biochemical, small-molecule microarray, 635 nm fluorescence, GSK3A, primary screen (AID 1103). Further: the record names both GSK3A and GSK3B. The following applies: fluorescence 635 nm, higher = more signal.
The target in assay [7] is Epidermal growth factor receptor (Homo sapiens) (UniProt P00533). Briefly: compounds binding epidermal growth factor receptor – biochemical, small-molecule microarray, 635 nm fluorescence, primary screen (AID 1104).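 Further: score merges 667 nm emission intensity with spot signal to noise over triplicate slides.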 Particulars: EGFR binding, higher = more signal.
Sequence of Epidermal growth factor receptor (Homo sapiens) (P00533 whole entry, looked up): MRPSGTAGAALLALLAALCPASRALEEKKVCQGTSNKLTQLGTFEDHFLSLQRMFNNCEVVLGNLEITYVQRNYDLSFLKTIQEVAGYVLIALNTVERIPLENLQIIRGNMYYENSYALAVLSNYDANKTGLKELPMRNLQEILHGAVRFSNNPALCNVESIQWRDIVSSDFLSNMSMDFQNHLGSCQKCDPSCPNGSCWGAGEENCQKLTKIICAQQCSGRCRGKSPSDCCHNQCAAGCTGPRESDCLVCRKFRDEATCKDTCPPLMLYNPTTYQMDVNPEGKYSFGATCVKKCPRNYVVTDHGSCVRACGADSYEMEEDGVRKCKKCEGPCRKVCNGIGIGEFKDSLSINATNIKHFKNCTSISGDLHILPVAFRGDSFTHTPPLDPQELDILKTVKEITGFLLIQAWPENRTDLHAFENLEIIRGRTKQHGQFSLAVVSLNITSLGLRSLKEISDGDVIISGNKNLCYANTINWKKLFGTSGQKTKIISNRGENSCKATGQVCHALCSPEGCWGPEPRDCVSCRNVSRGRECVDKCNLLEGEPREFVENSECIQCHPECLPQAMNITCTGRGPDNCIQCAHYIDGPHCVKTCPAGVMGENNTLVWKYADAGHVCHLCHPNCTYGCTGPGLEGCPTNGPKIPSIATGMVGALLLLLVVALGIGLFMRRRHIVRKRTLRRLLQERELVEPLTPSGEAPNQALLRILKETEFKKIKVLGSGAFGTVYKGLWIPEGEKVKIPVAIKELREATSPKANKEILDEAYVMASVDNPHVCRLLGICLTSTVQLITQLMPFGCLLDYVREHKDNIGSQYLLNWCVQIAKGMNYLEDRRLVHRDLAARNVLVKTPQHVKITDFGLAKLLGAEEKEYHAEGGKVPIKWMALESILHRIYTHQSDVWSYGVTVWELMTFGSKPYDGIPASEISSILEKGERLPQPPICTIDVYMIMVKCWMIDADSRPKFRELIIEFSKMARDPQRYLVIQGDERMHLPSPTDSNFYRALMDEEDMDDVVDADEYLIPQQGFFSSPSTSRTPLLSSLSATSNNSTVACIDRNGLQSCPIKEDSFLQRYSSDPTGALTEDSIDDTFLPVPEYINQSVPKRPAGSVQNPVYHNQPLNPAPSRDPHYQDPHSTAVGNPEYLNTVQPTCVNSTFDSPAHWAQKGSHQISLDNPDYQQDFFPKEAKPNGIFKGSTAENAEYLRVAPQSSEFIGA
In assay [8] the target is Follistatin-related protein 3 (Homo sapiens) (UniProt O95633). Briefly: compounds binding follistatin-related protein 3 – biochemical, small-molecule microarray, 635 nm fluorescence, primary screen (AID 1105).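 Further: score merges emission near 667 nm and signal to noise per printed spot across three slides.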 Particulars: FSTL3 binding, higher = more signal.
Sequence of Follistatin-related protein 3 (Homo sapiens) (O95633 whole entry, looked up): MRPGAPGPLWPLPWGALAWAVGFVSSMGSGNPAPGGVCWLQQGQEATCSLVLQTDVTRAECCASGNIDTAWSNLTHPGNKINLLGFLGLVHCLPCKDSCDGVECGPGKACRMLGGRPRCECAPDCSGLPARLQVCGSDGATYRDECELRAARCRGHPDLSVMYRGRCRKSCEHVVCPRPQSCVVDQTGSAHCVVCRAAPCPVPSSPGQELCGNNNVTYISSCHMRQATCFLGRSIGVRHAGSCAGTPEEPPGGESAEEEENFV
Assay [9] has as its target Dickkopf-related protein 1 (Homo sapiens) (UniProt O94907). Briefly: small molecules binding DKK1 protein – biochemical, small-molecule microarray, 635 nm fluorescence scan, primary screen (AID 1106).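 Further: score merges emission near 667 nm with signal to noise over three replicate slides.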 Particulars: higher = more signal.
The test system of assay [10] is Inhibin beta A chain (activin A). As to the kind of experiment: small molecules binding activin A – biochemical, small-molecule microarray, 635 nm fluorescence scan, primary screen (AID 1107).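 Further: mouse activin A protein probed at 4.33 µg/mL on printed slides; score merges bound-protein fluorescence near 667 nm with spot signal-to-noise.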 Particulars: INHBA, higher = more signal.

Structures are written as SMILES. Active and inactive are the calls of the source.

Sequence of Dickkopf-related protein 1 (Homo sapiens) (O94907 whole entry, looked up): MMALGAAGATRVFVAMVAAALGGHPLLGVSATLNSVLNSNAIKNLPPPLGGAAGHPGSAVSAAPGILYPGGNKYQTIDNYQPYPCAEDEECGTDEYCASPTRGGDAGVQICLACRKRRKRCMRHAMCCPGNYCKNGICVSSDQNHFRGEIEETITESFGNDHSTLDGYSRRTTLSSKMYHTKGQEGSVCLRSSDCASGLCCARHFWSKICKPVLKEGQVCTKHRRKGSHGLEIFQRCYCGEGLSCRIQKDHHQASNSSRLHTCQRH
Sequence of Fibroblast growth factor 10 (Homo sapiens) (O15520 whole entry, looked up): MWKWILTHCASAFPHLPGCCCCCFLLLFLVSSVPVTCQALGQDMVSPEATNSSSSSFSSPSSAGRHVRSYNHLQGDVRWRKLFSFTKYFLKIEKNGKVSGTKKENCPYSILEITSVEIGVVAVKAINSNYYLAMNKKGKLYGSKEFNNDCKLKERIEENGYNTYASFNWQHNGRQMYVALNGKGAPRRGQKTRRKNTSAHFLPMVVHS

Take `COCCOC(=O)N1C(=O)[C@@]2(c3ccccc31)[C@H](c1ccc(OCCO)cc1)N1[C@H](c3ccccc3)[C@H](c3ccccc3)OC(=O)[C@H]1[C@@H]2C(=O)NC[C@H](O)c1ccccc1`: the composite z-score is 1.32 in [1]; 0.161 in assay [2]; 0.568 in assay [3]; 1.2 in assay [5]; 0.777 in assay [6]; 0.146 in [7]. Also, the composite z-score was determined as 1.38 in [8], 0.362 in assay [9] and 0.526 in assay [10]. Moreover, the z-score in assay [4] is -0.353 (inactive).
`CC1(C)[C@@H]2CC(C(O)C3C=CC4C(=O)N(c5ccccc5)C(=O)C4N3Nc3ccccc3F)=C[C@@H]1C2` (stereo not given in full): the composite z-score in assay [1] came out at 1.4; in assay [2] it was 0.26; in [3], 0.471; in assay [5] it was 1.34; in [6] it was 1.31; in assay [7] it was 0.4. For the same compound, the composite z-score in assay [8] amounted to 1.31; in [9], 0.122; in assay [10] it was 0.603. Besides, the z-score in assay [4] was -1.75 (inactive).
On to `C=CCOC(=O)[C@@H]1[C@H]2C(=O)O[C@H](c3ccccc3)[C@H](c3ccccc3)N2[C@H](c2ccc(OCCOC(=O)[C@@H]3C[C@@H]4C(=O)N[C@@H](CCCCNC(C)=O)C(=O)N4[C@@H]3c3ccc(O)cc3)cc2)[C@@]12C(=O)Nc1ccc(I)cc12`, for which the composite z-score is 1.58 in assay [1]; -0.219 in [2]; -0.249 in assay [3]; 1.43 in assay [5]; 1.27 in assay [6]; 1.12 in assay [7]. Further, the results for the composite z-score in [8], in assay [9] and in [10] were 1.35, 0.616 and 0.499, respectively. For the same compound, in assay [4], the z-score is 0.0887 (inactive).
With `[N-]=[N+]=Nc1ccccc1C[C@]1(C(=O)NCCN2CCOCC2)N=C(c2ccc(OCCCO)cc2)O[C@H]1c1ccccc1N=[N+]=[N-]`, the composite z-score in assay [1] is 1.15; in [2], 0.63; in [3] it was 1.07; in assay [5], 1.47; in [6], 1.29; in assay [7], 0.472. Besides, the composite z-score was found to be 1.2 in [8], 0.418 in assay [9] and 1.18 in assay [10]. Besides, in assay [4], the z-score is -1.41 (inactive).
`N#Cc1ccc(NN2C(C(O)c3ccco3)C=CC3C(=O)N(c4ccccc4)C(=O)C32)cc1` (stereo not given): the composite z-score is 0.939 in assay [1]; 0.565 in [2]; 0.843 in [3]; 0.505 in [5]; -0.202 in assay [6]; 0.0343 in [7]. Further, the composite z-score in assay [8] came to 0.0837; in assay [9], 0.18; in [10], 0.921. Besides, the z-score in [4] was 1.07 (inactive).
For the compound `[N-]=[N+]=Nc1ccccc1[C@@H]1OC(c2ccc(OCCCO)cc2)=N[C@]1(CCS(=O)(=O)c1ccccc1)C(=O)NCc1ccccc1`, the composite z-score in assay [1] was 1.29; in assay [2] it was 1.24; in assay [3] it was 1.28; in assay [5] it was 1.25; in assay [6], 0.309; in assay [7], 0.0329. In addition, the results for the composite z-score in assay [8], in assay [9] and in assay [10] were 1.18, -0.244 and 1.06, respectively. Further, in [4], the z-score was 0.385 (inactive).
As for `C=C(COC)C(=O)CC[C@H](OC(=O)c1ccccc1-c1ccccc1C(=O)O)c1ccc(CO)o1`, the composite z-score in [1] was 0.806; in assay [2] it was -0.416; in [3], -0.479; in assay [5], 1.43; in assay [6], 0.645; in [7], -0.358. Further, the composite z-score in [8] is 0.451; in [9], 0.532; in [10] it was 1.19. Also, the z-score in assay [4] is -0.0254 (inactive).
Take `C[C@H]1ON(c2ccccc2)[C@@H](c2ccccc2)[C@@H]1C(=O)N1C(=O)OC[C@@H]1c1ccccc1`: the composite z-score in assay [1] is 0.0672; in assay [2] it was -0.138; in [3], -0.351; in [5] it was 0.675; in assay [6], 0.363; in assay [7], 0.356. Further, the composite z-score was 0.699 in assay [8], 0.289 in [9] and 0.631 in [10]. For the same compound, in [4], the z-score was 0.216 (inactive).
For `O=C(O)[C@@]1(Cc2ccccc2)COC(c2ccc(OCCCO)cc2)=N1`, the composite z-score is 1.01 in [1]; 0.413 in [2]; 0.988 in [3]; -0.38 in [5]; -0.835 in assay [6]; -0.645 in assay [7]. The composite z-score in [8] was -1.14; in assay [9], -0.91; in [10], 0.53. Besides, in assay [4], the z-score was 0.483 (inactive).
Regarding `O=C1c2ccccc2C(=O)C2CC([C@H]3Oc4ccccc4S(=O)(=O)N4CCC[C@@H]34)=CCC12` (stereo not given in full), the composite z-score was -0.41 in [1]; -0.158 in assay [2]; -0.119 in assay [3]; 0.0804 in assay [5]; 0.301 in assay [6]; 0.153 in [7]. The composite z-score is -0.26 in assay [8], 0.187 in assay [9] and 0.771 in [10]. Further, the z-score in assay [4] was -0.279 (inactive).
For the compound `COC(=O)[C@]1(Cc2ccccc2CN=[N+]=[N-])N=C(c2ccc(OCCCO)cc2)O[C@@H]1c1ccccc1CN=[N+]=[N-]`, the composite z-score in assay [1] is 1.14; in assay [2] it was -0.188; in assay [3], 0.835; in assay [5], 0.468; in assay [6], 0.419; in assay [7] it was -0.267. Moreover, the values for the composite z-score in assay [8], in assay [9] and in assay [10] were -0.302, 0.127 and 0.721, respectively. The z-score in assay [4] was -0.613 (inactive).
In the case of `C=CCC(OC(C)=O)[C@@H]1[C@@H](N(Cc2ccc(-c3ccccc3)cc2)C(=O)c2cccc3ccccc23)c2cc(OCCCO)ccc2N1C(=O)c1ccc2ccccc2n1` (stereo not given in full), the composite z-score is -0.0429 in assay [1]; 0.0158 in assay [2]; 0.308 in assay [3]; -0.142 in assay [5]; 0.124 in [6]; 0.0271 in assay [7]. For the same compound, the composite z-score in assay [8] was -0.0464; in [9], -0.196; in assay [10] it was 1.24. In assay [4], the z-score was -0.379 (inactive).
As to `COc1ccc([Si](C)(C)[C@@H]2[C@@H](CC(=O)N(CCO)Cc3ccccc3)O[C@]3(C(=O)N(C)c4c(Br)cc(C)cc43)[C@H]2C)cc1`, the composite z-score in assay [1] was 0.717; in assay [2], -0.298; in [3], -0.237; in assay [5] it was 1.1; in assay [6], -0.27; in assay [7], 0.729. Further, the composite z-score in assay [8] came out at 1.09; in assay [9], 0.834; in assay [10], 1.02. The z-score in [4] was -1.92 (inactive).
`C[C@@]1([C@@H](NC(=O)c2cccs2)c2ccc(-c3ccccc3)cc2)C[C@H]1C1CCCCC1`: the composite z-score in assay [1] is 0.385; in [2], -0.336; in [3] it was 0.126; in [5] it was -0.728; in assay [6], -1.74; in assay [7], -0.84. Also, the composite z-score in assay [8] is -0.671; in assay [9] it was 0.0374; in assay [10], 1.49. For the same compound, the z-score in assay [4] is -3.26 (inactive).
